# Bioassay records deposited in PubChem BioAssay by several laboratories.
# SMARCA2 activ: activators of SMARCA2 function. MG213 cells, MMTV-luciferase reporter, dexamethasone, overnight. activation, % at 9.1 µM. 1% of 370,000 active; in the data active = activation above about 7.8%;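 note: 0% = vehicle wells and 100% = reference activator wells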
# Wnt act: activates Wnt/beta-catenin signaling in a reporter cell assay; activator, plate reader; activation, % at 9.35 µM; 1.2% of 300,000 active; in the data active = activation above about 30%, passing the limit was not always enough;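 note: 0% = neutral control wells and 100% = positive control wells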
# esBAF inh: SWI/SNF esBAF complex inhibition; AID 602393; mouse ES cells, Bmi1-luciferase knock-in reporter, 24 h; 100% = twice the neutral-well signal; 2% of 350,000 active; reporter increase, % at 12.5 µM; in the data active = activation above about 40%;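 note: 0% = median of the plate's neutral control wells and 100% = double that signal; a rise in the Bmi1 reporter signal indicates esBAF inhibition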
# FGF22 binding: binders of recombinant human FGF22 by thermal shift; activity (Tm shift, normalised), % at 9.99 µM; 1.5% of 340,000 active; SYPRO orange fluorescence; percent of sucrose octasulfate shift, DMSO zero; Q9HCT0; AID 651658;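 active = mean Tm shift, scaled 0 neutral to 100 positive control, at about 1.3% or above, every replicate too, limit read from the data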
# Target sequence (Q9HCT0 whole entry, looked up): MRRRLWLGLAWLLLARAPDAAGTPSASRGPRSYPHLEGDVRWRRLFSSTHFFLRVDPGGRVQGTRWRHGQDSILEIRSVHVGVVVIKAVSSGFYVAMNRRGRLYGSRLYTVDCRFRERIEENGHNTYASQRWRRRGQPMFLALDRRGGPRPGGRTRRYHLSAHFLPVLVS
# MLL AF4-AF9 inh: inhibitors of human MLL-AF4/AF9 interaction | inhibition, % at 10 µM | AID 651704 | AlphaScreen, biotin-AF4 peptide binding to FLAG-AF9 | 0.47% of 350,000 active | P42568;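 active = every replicate reaching a set inhibition limit, whatever the replicate mean, cut at about 25% in these data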;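 note: 0% = plate neutral control median and 100% = total signal loss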
# MITF act: MITF TRPM1 promoter activation in melanoma cells; SK-MEL-5 TRPM1-promoter luciferase, 24 h; % of positive control, neutral wells = 0; activation, % at 12.5 µM; 0.75% of 300,000 active;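 active = mean activation of at least 80% with every replicate also reaching 80%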;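 note: 0% = neutral control wells and 100% = parthenolide positive control wells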
# * = called active by the depositor; ? = inconclusive; . = no result given. Shown are actives, neighbours in structure and some others; about 4.3% of the full set was active somewhere.
SMILES,SMARCA2 activ,Wnt act,esBAF inh,FGF22 binding,MLL AF4-AF9 inh,MITF act
Nc1cc(=O)[nH]n1C1CCCC1,3,-1,-6,0,-2,2
CC(C)NC(=O)N(C)C[C@@H]1Oc2ccc(NC(=O)Cn3cnnn3)cc2C(=O)N([C@@H](C)CO)C[C@H]1C,.,.,-7,.,.,.
C[C@H]1CN([C@@H](C)CO)C(=O)c2cc(-c3ccncc3)cnc2O[C@@H]1CN(C)S(=O)(=O)c1ccccc1,.,.,-3,0,-5,.
COc1ccc(NC(=O)c2noc(C(C)C)c2[N+](=O)[O-])cc1,3,2,-5,1,1,2
COc1cc(NC(=O)c2cc([N+](=O)[O-])ccc2NC(=O)CNCc2ccccn2)cc(OC)c1,1,-1,6,0,5,-11
CCCOc1ccc(-c2nc(N3CCN(CC)CC3)c3ccccc3n2)cc1,0,0,-13,0,2,22
Cc1ccc(Cn2nnc3c2-c2cc(F)ccc2S(=O)(=O)N(C(C)(C)C)C3)cc1,-5,.,.,.,.,.
COc1cc(CCC(=O)OCC(=O)Nc2ccc(F)c(F)c2F)cc(OC)c1OC,0,-2,-2,0,-2,-2
C/C(=N\NC(=O)c1ccc(Cn2cc(Br)cn2)o1)c1ccc(NC(=O)c2ccoc2C)cc1,5,11,47*,0,0,54
Cc1cc(C)c(S(=O)(=O)N2CCN(C(=O)c3cccs3)CC2)c(C)c1,-5,-1,5,43*,-1,-8
O=C(C[C@H]1CC[C@H]2[C@@H](COC[C@@H](O)CN2C(=O)c2cccnc2)O1)NCC1CC1,.,.,-2,0,-1,.
O=C(CSc1cccs1)Nc1cccc2ccccc12,2,0,72*,0,-5,65
Cc1c(C(=O)Nc2cccnc2Cl)oc2ccccc12,3,24,48*,0,-1,51
C=CCn1c(=O)/c(=C\c2ccsc2)s/c1=C(/C#N)C(=O)NCCN1CCOCC1,.,.,13,.,.,1
CC(=O)c1c(C)[nH]c(C(=O)OCC(=O)N2CCc3ccccc32)c1C,1,0,54*,.,.,53
Cc1c(CC(C)C)nc(N)c(C#N)c1-c1ccccc1,0,.,87*,.,.,-3
CN(C)CC(=O)N1CC2(C1)[C@@H](c1ccccc1)[C@@H](CO)N2C(=O)C1CCC1,.,.,.,.,-2,.
Oc1ccccc1-c1csc(-c2ccccc2)n1,2,14,77*,42,5,47
O=C(/C=C/c1ccccc1)Nc1ccc(N2CCCCC2)cc1,1,0,62*,0,7,33
CCCCCC1(C(=O)OCC)CC(CSC(=N)N)OC1=O (stereo not drawn),-1,-11,.,44*,-2,24
C[C@@H]1CN([C@@H](C)CO)C(=O)c2cc(NC(=O)c3ccncc3)ccc2O[C@@H](C)CCCCO[C@H]1CN(C)Cc1ccc(C(=O)O)cc1,.,.,-1,0,-3,.
Cc1ccccc1-c1ccc([C@@H]2[C@@H](CO)N3CCCCN(C(=O)CN4CCOCC4)C[C@@H]23)cc1,.,.,.,0,-4,.
O=C(Nc1ccc(Cl)cc1)c1ccc2c(=O)n3c(nc2c1)CCCCC3,-1,1,50*,0,-2,.
CCOc1ccc(C(C)NC(=S)NCc2ccc(Cl)cc2)cc1 (stereo not drawn),-4,2,.,43*,-2,1
CCCC(=O)Nc1ccc2oc(-c3cccnc3)nc2c1,1,37*,.,.,.,51
SMILES,SMARCA2 activ,Wnt act,esBAF inh,FGF22 binding,MLL AF4-AF9 inh,MITF act
CN(C)c1ccc(NC(=O)Nc2cccc3ccccc23)cc1,3,17,39,0,2,64
C[C@@H](O)C#Cc1ccc2c(c1)O[C@H](CN(C)C(=O)C1CCC1)[C@@H](C)CN([C@@H](C)CO)S2(=O)=O,.,.,4,-1,-1,.
Cc1noc(C)c1S(=O)(=O)N(C)C[C@H]1OCCCC[C@@H](C)Oc2ccc(NS(C)(=O)=O)cc2C(=O)N([C@H](C)CO)C[C@@H]1C,.,.,-7,0,-12,.
Cc1cc(N2CCCC2)ccc1/C=C1/C(=O)N(C)C(=S)N1C,-3,-2,13,0,4,-30
CCOc1ccccc1NC(=O)C(C)N1C(=O)c2ccccc2S1(=O)=O (stereo not drawn),-4,-5,.,0,29*,10
COc1ccc2c3c(n(C)c2c1)[C@@H](CO)NCC31CN(Cc2ccc(Cl)cc2)C1,.,.,.,0,45*,.
Cc1ccc(C2CCN(C(=O)Nc3ccccc3)C2)cc1 (stereo not drawn),5,.,53*,.,.,?
C=CCNC(=O)c1ccccc1NC(=O)Nc1ccccc1,7.8*,-1,8,0,6,12
CC(C)CSc1nc2ccccc2n1CC(=O)O,-2,-1,-6,43*,-14,-7
COc1cc(N2N=C(c3ccccc3)CC2c2ccccc2)c(C=O)cc1C=O (stereo not drawn),0,0,-4,0,-1,.
COC(=O)C1CCN(C2=C(NS(=O)(=O)c3ccc(Cl)cc3)C(=O)c3ccccc3C2=O)CC1,1,3,14,0,39*,-16
COCCCNC(=O)[C@@]1(CCS(=O)(=O)c2ccccc2)N=C(c2ccc(OCCCO)cc2)O[C@H]1c1ccccc1,.,.,.,0,1,.
O=C(Nc1ccccc1N1CCN(c2ccccc2)CC1)c1ccccc1,3,42*,.,0,5,-16
CC(=O)N(C)C[C@@H]1Oc2ncc(-c3cccnc3)cc2C(=O)N([C@@H](C)CO)C[C@@H]1C,.,.,-2,0,-3,.
Cc1ccc([N+](=O)[O-])cc1S(=O)(=O)Nc1cccc(-c2ccc(N3CCCC3)nn2)c1,3,6,18,0,-2,26
C[C@H](CO)N1C[C@H](C)[C@@H](CN(C)S(=O)(=O)c2ccc(Cl)cc2)Oc2ccc(NC(=O)CCCCCC(=O)Nc3ccccc3N)cc2CC1=O,.,.,-14,.,.,.
CC1CCN(CC(=O)c2cccs2)CC1,-2,2,.,44*,-5,14
NC(=O)c1ccccc1OCC(=O)Nc1ccc2c(c1)OCCO2,0,22,?,0,-9,96*
CC(=O)c1cccc(NC(=O)c2ccc3c(c2)CCCC3)c1,5,24,15,0,3,113*
CCCC#Cc1cnc2c(c1)C(=O)N([C@H](C)CO)C[C@@H](C)[C@H](CN(C)C(=O)C1CCC1)O2,.,.,2,0,-3,.
Cc1nc(Sc2nnnn2C)c2c3c(sc2n1)CCC3,1,-1,7,.,.,-86
Cc1ccc(OCCOc2ccc(Br)cc2)c([N+](=O)[O-])n1,5,13,65*,0,-5,123*
